Measurements published in paper PMC5700166.

molecular target: T1, GST-Dm-Relish (Drosophila melanogaster, UniProt Q94527 99-473); test: protein-binding microarray (PBM); PBM: ~300 nM protein, 6 mM HEPES pH 7.8, 80 mM KCl, 0.5 mM EDTA, 0.5 mM EGTA, 6% glycerol, 35 ng/ul poly-dIdC, 1% milk, 1 h, room temperature; Ap Aiptasia and Nv Nematostella (sea anemones) / Co Capsaspora / Aq Amphimedon (sponge) / Dm Drosophila / Hu human; RHD is the Rel homology domain; high values mean tight binding; conditions: dsDNA, one strand shown
T1 sequence: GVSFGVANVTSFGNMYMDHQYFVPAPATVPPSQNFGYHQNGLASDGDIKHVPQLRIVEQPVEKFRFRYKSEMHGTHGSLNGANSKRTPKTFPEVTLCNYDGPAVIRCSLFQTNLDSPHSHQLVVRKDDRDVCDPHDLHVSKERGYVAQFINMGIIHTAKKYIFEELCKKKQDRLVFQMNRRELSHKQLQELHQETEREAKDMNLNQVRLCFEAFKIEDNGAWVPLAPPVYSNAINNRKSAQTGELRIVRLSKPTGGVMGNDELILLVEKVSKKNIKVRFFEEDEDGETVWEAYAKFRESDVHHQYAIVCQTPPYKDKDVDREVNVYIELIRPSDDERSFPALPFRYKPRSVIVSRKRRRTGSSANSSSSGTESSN

Row | Sequence | binding signal [z-score]
1 | CCGATTAACATCACAAAAAATTTTGATGTTAATCGGGTCTTGATTCGCTTGACGCTGCTG | 2.12
2 | CCGATTAACATCAAAAAAATTACTGATGTTAATCGGGTCTTGATTCGCTTGACGCTGCTG | 3.61
3 | CCGATTAACATCAGAAAATTACATGATGTTAATCGGGTCTTGATTCGCTTGACGCTGCTG | 3.43
4 | CCGATTAACATCACAGGAAATCCTGATGTTAATCGGGTCTTGATTCGCTTGACGCTGCTG | 1.25
5 | CCGATTAACATCAAAATTCCATATGATGTTAATCGGGTCTTGATTCGCTTGACGCTGCTG | 1.14
6 | CCGATTAACATCATGTGGTTCTCTGATGTTAATCGGGTCTTGATTCGCTTGACGCTGCTG | 1.1
7 | CCGATTAACATCACGTGGATTCCTGATGTTAATCGGGTCTTGATTCGCTTGACGCTGCTG | 1.66
8 | CCGATTAACATCAGTGGTTACCATGATGTTAATCGGGTCTTGATTCGCTTGACGCTGCTG | 2.13
9 | CCGATTAACATCACGTGAATTCCTGATGTTAATCGGGTCTTGATTCGCTTGACGCTGCTG | 2.84
10 | CCGATTAACATCAAATGTACTAATGATGTTAATCGGGTCTTGATTCGCTTGACGCTGCTG | 1.5
11 | CCGATTAACATCAGGAATGTACATGATGTTAATCGGGTCTTGATTCGCTTGACGCTGCTG | 4.12
12 | CCGATTAACATCAGTTTTTTCCATGATGTTAATCGGGTCTTGATTCGCTTGACGCTGCTG | 1.54
13 | CCGATTAACATCAGTAATTTACATGATGTTAATCGGGTCTTGATTCGCTTGACGCTGCTG | 6.73
14 | CCGATTAACATCAAAATTCCATGTGATGTTAATCGGGTCTTGATTCGCTTGACGCTGCTG | 1.36
15 | CCGATTAACATCAGTAAAATCCATGATGTTAATCGGGTCTTGATTCGCTTGACGCTGCTG | 1.44
16 | CCGATTAACATCATGGTACTTGTTGATGTTAATCGGGTCTTGATTCGCTTGACGCTGCTG | 1.26
17 | CCGATTAACATCAGGAAAAACACTGATGTTAATCGGGTCTTGATTCGCTTGACGCTGCTG | 2.61
18 | CCGATTAACATCATAAAAAAAAATGATGTTAATCGGGTCTTGATTCGCTTGACGCTGCTG | 1.27
19 | CCGATTAACATCAAGTGAATTCCTGATGTTAATCGGGTCTTGATTCGCTTGACGCTGCTG | 3.49
20 | CCGATTAACATCACGTTATTTCCTGATGTTAATCGGGTCTTGATTCGCTTGACGCTGCTG | 1.09
21 | CCGATTAACATCACGTAAAATCCTGATGTTAATCGGGTCTTGATTCGCTTGACGCTGCTG | 1.05
22 | CCGATTAACATCAAGTACAACGGTGATGTTAATCGGGTCTTGATTCGCTTGACGCTGCTG | 1.44
23 | CCGATTAACATCACTATTGTACATGATGTTAATCGGGTCTTGATTCGCTTGACGCTGCTG | 1.29
24 | CCGATTAACATCAAGGAAAATACTGATGTTAATCGGGTCTTGATTCGCTTGACGCTGCTG | 1.2
25 | CCGATTAACATCACGTAAATCCATGATGTTAATCGGGTCTTGATTCGCTTGACGCTGCTG | 1
